# Reference: the supplement of paper PMC10849652
# Targets with a hit are over-represented here; the source holds about 7,900 in all. About 0.6% of all pairs of compound and target were hits. Values without a mark were called inactive.
# Tests used:
# Assay in all cases: log2 fold change, soluble protein after heating vs DMSO (PISA); higher = thermal stabilisation; K562 cells, 10 uM, 30 min; active = over 0.2 and 3.5 SD of the protein, either way, in both replicates (recomputed)
# YAE1 = YAE1 (UniProt Q9NRH1)
# How it was run: (§1)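 K562 cells at 2×10^6 cells/mL were given 10 μM compound for 30 min. Aliquots then went through 3 min of heating across 48°C-58°C, were pooled, and were extracted in PBS with 0.5% NP-40 at 4°C, and the supernatant after 21,000xg for 90 min was quantified by TMTpro 16plex LC-MS/MS with channel sums equalised. Thermal stability relative to control samples, from duplicates, is given as log2 fold change.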
# YBX1 = YBX1 (UniProt P67809)
# How it was run: as §1
# YES1 = YES1 (UniProt P07947)
# How it was run: as §1
# YIPF4 = YIPF4 (UniProt Q9BSR8)
# How it was run: as §1
# YIPF5 isoform 3 = YIPF5 isoform 3 (UniProt Q969M3)
# How it was run: as §1
# YIPF6 = YIPF6 (UniProt Q96EC8)
# How it was run: as §1
# YLPM1 = YLPM1 (UniProt P49750)
# How it was run: as §1
# YOD1 = YOD1 (UniProt Q5VVQ6)
# How it was run: as §1
# YPEL5 = YPEL5 (UniProt P62699)
# How it was run: as §1
# YWHAB = YWHAB (UniProt P31946)
# How it was run: as §1
# YWHAQ = YWHAQ (UniProt P27348)
# How it was run: as §1
# YWHAZ [1] = target: YWHAZ (UniProt E7ESK7)
# How it was run: as §1
# YWHAZ [2] = target: YWHAZ (UniProt P63104)
# How it was run: as §1
# YY1 = YY1 (UniProt P25490)
# How it was run: as §1
# ZADH2 = ZADH2 (UniProt Q8N4Q0)
# How it was run: as §1
# ZBTB43 = ZBTB43 (UniProt O43298)
# How it was run: as §1
# ZC3H18 = ZC3H18 (UniProt Q86VM9)
# How it was run: as §1
# ZBTB21 = ZBTB21 (UniProt Q9ULJ3)
# How it was run: as §1
# ZBTB17 isoform 2 = ZBTB17 isoform 2 (UniProt Q13105)
# How it was run: as §1
# Sequence of YWHAQ (P27348 whole entry, looked up): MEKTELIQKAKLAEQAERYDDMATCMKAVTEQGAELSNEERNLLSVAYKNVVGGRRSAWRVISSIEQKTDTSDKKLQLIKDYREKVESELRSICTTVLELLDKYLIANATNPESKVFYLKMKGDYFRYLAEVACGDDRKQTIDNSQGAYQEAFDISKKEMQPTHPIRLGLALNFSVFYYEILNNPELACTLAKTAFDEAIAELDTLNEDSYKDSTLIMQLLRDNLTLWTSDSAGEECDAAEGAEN
# Sequence of YPEL5 (P62699 whole entry, looked up): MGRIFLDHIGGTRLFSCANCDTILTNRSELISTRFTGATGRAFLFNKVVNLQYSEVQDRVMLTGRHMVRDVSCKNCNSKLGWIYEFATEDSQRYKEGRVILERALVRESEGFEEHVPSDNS
# Sequence of YLPM1 (P49750 whole entry, looked up): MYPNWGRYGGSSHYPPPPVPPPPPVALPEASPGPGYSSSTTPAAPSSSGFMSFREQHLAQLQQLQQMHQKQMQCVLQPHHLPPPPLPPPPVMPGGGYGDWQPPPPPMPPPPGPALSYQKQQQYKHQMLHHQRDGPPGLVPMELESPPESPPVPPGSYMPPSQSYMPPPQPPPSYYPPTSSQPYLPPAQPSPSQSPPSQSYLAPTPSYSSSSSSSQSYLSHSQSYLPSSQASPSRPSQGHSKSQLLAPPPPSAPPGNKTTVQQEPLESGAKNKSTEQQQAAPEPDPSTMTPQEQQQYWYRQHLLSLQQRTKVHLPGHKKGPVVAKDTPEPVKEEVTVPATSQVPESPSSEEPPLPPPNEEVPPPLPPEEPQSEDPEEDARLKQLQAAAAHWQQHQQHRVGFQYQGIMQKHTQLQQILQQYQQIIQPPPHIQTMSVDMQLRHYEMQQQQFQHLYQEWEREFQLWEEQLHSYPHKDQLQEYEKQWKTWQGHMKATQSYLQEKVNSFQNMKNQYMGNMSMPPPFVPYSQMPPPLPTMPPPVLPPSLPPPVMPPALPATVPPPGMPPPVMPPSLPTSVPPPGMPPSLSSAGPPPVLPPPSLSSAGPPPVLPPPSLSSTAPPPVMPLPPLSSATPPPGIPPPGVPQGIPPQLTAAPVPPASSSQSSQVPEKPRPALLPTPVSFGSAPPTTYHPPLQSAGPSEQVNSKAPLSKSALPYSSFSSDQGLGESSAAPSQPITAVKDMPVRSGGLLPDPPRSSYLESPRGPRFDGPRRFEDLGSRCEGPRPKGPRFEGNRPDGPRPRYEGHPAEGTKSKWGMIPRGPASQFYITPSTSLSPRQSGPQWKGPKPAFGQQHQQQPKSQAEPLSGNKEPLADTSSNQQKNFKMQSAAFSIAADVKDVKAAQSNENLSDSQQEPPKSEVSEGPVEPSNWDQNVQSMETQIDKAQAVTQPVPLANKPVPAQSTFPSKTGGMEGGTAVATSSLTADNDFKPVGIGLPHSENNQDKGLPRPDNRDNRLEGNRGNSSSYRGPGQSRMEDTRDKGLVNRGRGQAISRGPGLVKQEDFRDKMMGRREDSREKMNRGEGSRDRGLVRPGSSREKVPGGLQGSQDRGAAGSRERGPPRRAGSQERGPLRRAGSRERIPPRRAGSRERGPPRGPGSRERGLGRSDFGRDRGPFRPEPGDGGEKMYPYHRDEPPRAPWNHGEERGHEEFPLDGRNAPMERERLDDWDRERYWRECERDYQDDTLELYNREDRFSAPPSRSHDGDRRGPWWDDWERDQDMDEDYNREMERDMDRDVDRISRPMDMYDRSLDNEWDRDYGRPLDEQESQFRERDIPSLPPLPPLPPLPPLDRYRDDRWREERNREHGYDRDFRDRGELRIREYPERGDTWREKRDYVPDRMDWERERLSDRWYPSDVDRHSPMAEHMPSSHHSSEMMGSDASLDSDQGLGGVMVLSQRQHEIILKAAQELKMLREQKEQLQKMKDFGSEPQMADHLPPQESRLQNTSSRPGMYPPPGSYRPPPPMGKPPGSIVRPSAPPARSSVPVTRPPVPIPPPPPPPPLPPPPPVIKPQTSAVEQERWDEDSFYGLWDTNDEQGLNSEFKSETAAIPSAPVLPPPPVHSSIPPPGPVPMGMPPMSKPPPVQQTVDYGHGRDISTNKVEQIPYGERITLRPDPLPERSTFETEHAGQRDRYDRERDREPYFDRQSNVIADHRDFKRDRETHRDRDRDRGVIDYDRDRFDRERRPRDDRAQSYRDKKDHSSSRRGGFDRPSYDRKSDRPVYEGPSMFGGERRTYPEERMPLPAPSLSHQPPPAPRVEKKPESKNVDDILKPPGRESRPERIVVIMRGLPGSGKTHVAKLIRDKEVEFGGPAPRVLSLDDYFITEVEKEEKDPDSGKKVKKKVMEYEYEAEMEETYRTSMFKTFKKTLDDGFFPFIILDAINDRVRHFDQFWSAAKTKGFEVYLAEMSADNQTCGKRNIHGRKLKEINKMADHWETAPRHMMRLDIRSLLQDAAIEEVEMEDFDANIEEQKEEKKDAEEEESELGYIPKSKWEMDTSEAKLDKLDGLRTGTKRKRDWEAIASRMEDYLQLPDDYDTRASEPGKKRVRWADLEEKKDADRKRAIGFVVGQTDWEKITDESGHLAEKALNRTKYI
# Sequence of ZADH2 (Q8N4Q0 whole entry, looked up): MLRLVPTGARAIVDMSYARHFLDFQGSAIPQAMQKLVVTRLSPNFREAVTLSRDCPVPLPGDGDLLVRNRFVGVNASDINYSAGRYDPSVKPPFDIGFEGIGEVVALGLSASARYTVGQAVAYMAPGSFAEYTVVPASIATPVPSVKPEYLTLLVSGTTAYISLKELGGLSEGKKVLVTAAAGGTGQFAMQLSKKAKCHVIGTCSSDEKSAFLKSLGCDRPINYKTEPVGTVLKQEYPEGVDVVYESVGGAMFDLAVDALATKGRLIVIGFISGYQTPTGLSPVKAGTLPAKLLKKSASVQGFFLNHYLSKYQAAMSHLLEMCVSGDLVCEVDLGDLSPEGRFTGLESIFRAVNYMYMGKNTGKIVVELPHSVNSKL
# Sequence of ZC3H18 (Q86VM9 whole entry, looked up): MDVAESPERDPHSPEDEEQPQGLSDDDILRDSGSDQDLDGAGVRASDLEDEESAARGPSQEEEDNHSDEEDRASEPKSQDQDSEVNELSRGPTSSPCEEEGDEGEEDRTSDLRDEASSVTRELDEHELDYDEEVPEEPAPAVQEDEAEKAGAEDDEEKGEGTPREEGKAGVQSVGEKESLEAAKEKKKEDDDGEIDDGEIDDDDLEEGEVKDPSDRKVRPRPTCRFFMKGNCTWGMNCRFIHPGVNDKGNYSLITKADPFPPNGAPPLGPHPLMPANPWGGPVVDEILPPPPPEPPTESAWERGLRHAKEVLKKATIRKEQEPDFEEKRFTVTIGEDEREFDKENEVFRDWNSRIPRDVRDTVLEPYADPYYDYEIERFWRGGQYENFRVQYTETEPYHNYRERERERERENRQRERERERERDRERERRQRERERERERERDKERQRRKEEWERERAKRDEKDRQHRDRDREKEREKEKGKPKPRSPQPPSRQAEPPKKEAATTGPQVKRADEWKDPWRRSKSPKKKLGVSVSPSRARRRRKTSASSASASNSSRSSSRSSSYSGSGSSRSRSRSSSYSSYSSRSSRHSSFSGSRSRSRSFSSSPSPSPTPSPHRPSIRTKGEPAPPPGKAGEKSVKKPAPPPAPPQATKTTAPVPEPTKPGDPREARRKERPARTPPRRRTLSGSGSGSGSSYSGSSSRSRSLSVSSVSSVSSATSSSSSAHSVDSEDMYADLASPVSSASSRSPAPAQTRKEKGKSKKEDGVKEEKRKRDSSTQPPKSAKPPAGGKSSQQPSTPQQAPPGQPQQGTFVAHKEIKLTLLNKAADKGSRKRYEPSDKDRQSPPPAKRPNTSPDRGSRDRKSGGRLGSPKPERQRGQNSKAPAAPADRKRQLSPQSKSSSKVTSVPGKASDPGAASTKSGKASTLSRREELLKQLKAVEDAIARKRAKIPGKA
# Sequence of YWHAZ (UniProt P63104) (P63104 whole entry, looked up): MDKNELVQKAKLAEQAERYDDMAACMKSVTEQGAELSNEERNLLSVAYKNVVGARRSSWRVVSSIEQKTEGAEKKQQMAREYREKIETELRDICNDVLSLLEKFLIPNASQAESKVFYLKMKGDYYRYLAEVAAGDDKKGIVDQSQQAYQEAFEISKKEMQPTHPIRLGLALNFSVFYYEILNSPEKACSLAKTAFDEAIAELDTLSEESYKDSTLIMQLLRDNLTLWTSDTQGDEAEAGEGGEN
# Sequence of YIPF4 (Q9BSR8 whole entry, looked up): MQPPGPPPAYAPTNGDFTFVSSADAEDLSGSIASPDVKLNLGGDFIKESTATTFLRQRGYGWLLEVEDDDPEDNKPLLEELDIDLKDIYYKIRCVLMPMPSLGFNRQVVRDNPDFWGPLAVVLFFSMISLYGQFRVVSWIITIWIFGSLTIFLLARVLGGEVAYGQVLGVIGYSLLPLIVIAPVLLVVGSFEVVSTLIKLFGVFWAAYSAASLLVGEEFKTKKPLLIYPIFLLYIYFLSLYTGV
# Sequence of YOD1 (Q5VVQ6 whole entry, looked up): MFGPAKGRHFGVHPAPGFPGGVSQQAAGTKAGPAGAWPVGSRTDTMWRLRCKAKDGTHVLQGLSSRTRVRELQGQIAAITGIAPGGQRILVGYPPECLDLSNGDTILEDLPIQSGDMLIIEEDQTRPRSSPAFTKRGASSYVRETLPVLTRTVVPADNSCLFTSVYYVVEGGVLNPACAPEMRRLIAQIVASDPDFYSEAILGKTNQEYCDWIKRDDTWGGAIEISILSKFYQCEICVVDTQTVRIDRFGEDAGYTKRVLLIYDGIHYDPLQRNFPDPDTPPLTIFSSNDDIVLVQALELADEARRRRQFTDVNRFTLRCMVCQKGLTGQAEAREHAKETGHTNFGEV
# Sequence of YWHAB (P31946 whole entry, looked up): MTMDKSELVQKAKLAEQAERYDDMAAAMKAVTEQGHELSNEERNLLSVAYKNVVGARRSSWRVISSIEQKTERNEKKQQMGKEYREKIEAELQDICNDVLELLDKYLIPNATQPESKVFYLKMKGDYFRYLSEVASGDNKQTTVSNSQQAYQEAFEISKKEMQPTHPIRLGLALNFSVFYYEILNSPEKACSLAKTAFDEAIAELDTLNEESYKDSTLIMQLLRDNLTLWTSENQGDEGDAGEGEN
Compound,log2 fold change (YAE1),log2 fold change (YBX1),log2 fold change (YES1),log2 fold change (YIPF4),log2 fold change (YIPF5 isoform 3),log2 fold change (YIPF6),log2 fold change (YLPM1),log2 fold change (YOD1),log2 fold change (YPEL5),log2 fold change (YWHAB),log2 fold change (YWHAQ),log2 fold change (YWHAZ [1]),log2 fold change (YWHAZ [2]),log2 fold change (YY1),log2 fold change (ZADH2),log2 fold change (ZBTB43),log2 fold change (ZC3H18),log2 fold change (ZBTB21),log2 fold change (ZBTB17 isoform 2)
c1cn2cc(-c3ccc4cn[nH]c4c3)nc(Nc3ccc(N4CCOCC4)cc3)c2n1 [entospletinib],-0.07,0.162,-0.219,-0.015,-0.161,-0.046,-0.105,-0.013,0.009,0.009,-0.017,0.161,0.006,0.022,0.053,0.137,0.097,,
CC(C)(O)CC(=O)NCCn1ccc2ncnc(Nc3ccc(Oc4cccc(C(F)(F)F)c4)c(Cl)c3)c21,0.072,0.162,-0.054,-0.012,-0.094,0.019,-0.002,-0.113,0.041,-0.013,-0.084,0.021,0.027,-0.026,-0.323 (active),0.175,0.034,0.101,
Cn1c2cc(S(C)=O)sc2c2cnn(Cc3cccc(N)c3)c(=O)c21 (stereo unspecified),0.046,0.183,0.053,-0.06,0.043,-0.097,-0.057,-0.04,0.132,-0.068,-0.167,0.101,-0.115,0.045,-0.013,0.017,0.135,0.049,
CC(C)c1cnn2c(NCc3ccccc3)cc(NCCCCCCN)nc12,0.057,0.038,0,-0.032,0.008,-0.044,-0.086,-0.153,-0.083,0.014,-0.026,,0.052,-0.24 (active),-0.019,0.138,-0.122,-0.027,0.054
CNc1nc(-c2ccc3c(N)n[nH]c3c2)cc(N2C[C@@H](C(=O)NC3CCCCC3)CC[C@H]2C)n1,-0.092,0.044,-0.037,-0.082,-0.115,-0.039,0.006,0.011,-0.06,-0.015,0.179,-0.097,0.031,-0.08,-0.011,-0.014,-0.136,-0.111,
O=C(CCCCCCNC(=O)c1cnc(N(c2ccccc2)c2ccccc2Cl)nc1)NO [citarinostat],0.04,-0.13,0.008,0.042,0.023,0.011,0.099,0.067,-0.077,0.001,0.02,-0.053,-0.013,0.121,0.106,-0.173,0.028,,
CS(=O)(=O)CCNCc1ccc(-c2ccc3ncnc(Nc4ccc(OCc5cccc(F)c5)c(Cl)c4)c3c2)o1 [lapatinib],-0.052,0.317,0.057,-0.13,-0.163,0.061,-0.028,0.01,-0.113,-0.016,0.219,-0.051,0.197,-0.023,-0.049,,0.111,0.032,
Cn1cc(-c2ccc3nnc(C(F)(F)c4ccc5ncccc5c4)n3n2)cn1,0.043,-0.136,0.008,0.108,0.12,0.032,0.031,0.057,-0.071,-0.037,-0.066,-0.007,-0.045,-0.056,0.107,-0.054,0.008,-0.009,
Cn1cc(-c2ccc3c(c2)CCN3C(=O)Cc2cccc(C(F)(F)F)c2)c2c(N)ncnc21,-0.095,-0.199,-0.284,0.03,-0.014,-0.035,0.077,0.023,-0.077,0.005,0.124,0.102,0.052,0.004,0.04,0.023,-0.03,0.122,
Fc1ccc(Cl)cc1-c1nc(Nc2ccncc2)c2nccnc2n1,0.007,-0.273,-0.179,-0.014,0.024,0.138,0.057,0.021,-0.028,0.048,0.146,0.099,0.081,0.073,-0.011,-0.194,-0.134,-0.022,
Cn1cncc1[C@@](N)(c1ccc(Cl)cc1)c1ccc2c(c1)c(-c1cccc(Cl)c1)cc(=O)n2C [tipifarnib],-0.008,0.242,-0.001,0.31 (active),-0.059,-0.035,-0.048,-0.048,0.125,0.059,-0.112,0.127,-0.123,0.009,-0.053,,0.111,-0.02,
Cc1ccc(NC(=O)c2cccc(N(C)C)c2)cc1NC(=O)c1ccc(O)cc1,0.009,0.011,0.037,0.025,-0.138,0.024,-0.023,-0.028,0.081,-0.008,-0.023,0.082,0.011,-0.012,-0.047,0.141,-0.02,0.101,
CC[C@@H]1C(=O)N(C)c2cnc(Nc3ccc(C(=O)N[C@H]4CC[C@H](N5CCN(CC6CC6)CC5)CC4)cc3OC)nc2N1C(C)C [volasertib],-0.101,0.508,-0.038,0.134,0.058,-0.037,-0.265 (active),-0.247,-0.022,0.024,-0.073,-0.173,-0.016,-0.44 (active),0.754 (active),,-0.085,-0.063,
c1cc(OCCN2CCCCC2)cc(-c2n[nH]c3ccc(-c4nnc[nH]4)cc23)c1,-0.001,-0.156,-0.235,-0.051,-0.043,0.036,0,0.043,0.067,-0.019,0.105,0.095,0.05,-0.052,-0.017,-0.026,-0.147,,
CN1CC[C@H](c2c(O)cc(O)c3c(=O)cc(-c4ccccc4Cl)oc23)[C@H](O)C1 [alvocidib],0.249 (active),0.295,-0.029,0.027,0.003,0.022,0,-0.088,-0.234,-0.06,-0.192,-0.003,-0.056,-0.099,-0.05,0.008,-0.217,-0.067,
CNCc1ccc(-c2[nH]c3cc(F)cc4c3c2CCNC4=O)cc1 [rucaparib],-0.078,0.253,0.169,-0.028,0,0.055,-0.07,-0.041,0.002,-0.078,-0.016,-0.057,-0.041,-0.05,-0.071,-0.272,0.029,,
